Each structure is given as a SMILES string. Hit rate of the full screen: of about 220,000 compounds, about 16,000 (7.3%) were called active. A call without a number means that no potency is given here. About 25% were inconclusive and are not listed. The call rests on the fitted dose curve; in most records, active means well fitted inhibition curve with a large enough effect (not every such curve was filed as active); inconclusive means small, poorly fitted or top-dose-only effect, or another doubt; inactive means no such curve, though single readings can be large or run the other way. The full list was thinned out, with actives kept by preference.
Potency means the concentration at half of the fitted maximal effect.

Sequence of Aldehyde dehydrogenase 1A1 (Homo sapiens) (P00352 whole entry, looked up): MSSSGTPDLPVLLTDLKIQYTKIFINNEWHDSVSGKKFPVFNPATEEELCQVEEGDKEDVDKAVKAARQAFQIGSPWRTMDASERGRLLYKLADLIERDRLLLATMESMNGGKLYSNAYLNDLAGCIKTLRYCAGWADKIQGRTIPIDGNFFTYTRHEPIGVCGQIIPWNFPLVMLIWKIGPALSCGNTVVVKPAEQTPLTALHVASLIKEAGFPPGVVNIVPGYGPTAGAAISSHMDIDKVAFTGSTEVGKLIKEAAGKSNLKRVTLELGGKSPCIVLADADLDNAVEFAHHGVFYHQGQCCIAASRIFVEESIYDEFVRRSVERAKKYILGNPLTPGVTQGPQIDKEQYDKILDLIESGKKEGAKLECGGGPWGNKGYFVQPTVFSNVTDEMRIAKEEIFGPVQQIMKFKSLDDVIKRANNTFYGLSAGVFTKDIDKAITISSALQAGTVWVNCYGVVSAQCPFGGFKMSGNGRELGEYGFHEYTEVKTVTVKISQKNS

This assay addresses Aldehyde dehydrogenase 1A1 (Homo sapiens) (UniProt P00352). Nature of the assay: qHTS Assay for Inhibitors of Aldehyde Dehydrogenase 1 (ALDH1A1). Particulars: Purified ALDH1A1, NADH fluorescence, propionaldehyde substrate; series mostly up to 75.3 µM. Background: In qHTS, concentration-response curves come from the screen itself.
With `CC1=C(C/C=C(\C)CCCC(C)CCCC(C)CCCC(C)C)C(=O)c2ccccc2C1=O` (stereo not given), the Potency entry is “inactive”.
Under `Cc1ccc(S(=O)(=O)/N=C(\N)c2ccc(F)cc2)cc1` stands “inactive”; under `O=C(O)CS/C(=C\c1ccc(F)cc1)c1nc2ccccc2s1`, “inactive”; under `CN(C)S(=O)(=O)c1ccc2oc(SCC(=O)Nc3ccccc3F)nc2c1`, “inactive”.
Under `O=C(c1cccs1)C1C(c2ccc(Br)cc2)NC(=S)NC1(O)C(F)(F)F` (stereo not given) stands 3.16 µM (active); under `Cc1ccc(C(=O)C(=S)N2CCOCC2)cc1`, “inactive”.
Turning to `O=C(O)c1ccc(NC(=O)c2cn(-c3ccccc3)nc2-c2ccc(Cl)cc2)cc1`, the Potency result is “inactive”.
Under `Cn1c(=O)c2c(nc(N3CCCCCC3)n2CC(O)COc2ccc(Cl)cc2)n(C)c1=O` (stereo not given) stands 11.2 µM (active); under `CC(=O)Nc1ccc(NC(=O)COc2ncnc3ccccc23)cc1`, “inactive”; under `CNC(=S)N1CCN(c2ccccn2)CC1`, “inactive”.
Under `O=C(O)CC1S/C(=N\N=C/c2ccccc2O)N(c2ccc(O)cc2)C1=O` (stereo not given) stands “inactive”.
Regarding `CCN(CC(=O)Nc1ccc(Cl)c(S(=O)(=O)N(C)C)c1)Cc1nc2ccccc2c(=O)[nH]1`, the Potency is 25.1 µM (active).
Under `O=C(Nc1ccc2c(c1)C(=O)OC2)Nc1cccc2ccccc12` stands “inactive”; under `Cc1ccc(S(=O)(=O)N2CCC(C(=O)OCC(=O)N3CC(=O)Nc4ccccc43)CC2)cc1`, 12.6 µM (active); under `Cc1ccc(NC(=O)CC(=O)Nc2ccc(C)cc2)cc1`, “inactive”.
Under `Cc1c(NC(=O)CCCOc2ccccc2)cccc1[N+](=O)[O-]` stands “inactive”; under `O=C(CSc1nnc2ccc(-c3ccncc3)nn12)N1CCCCC1`, “inactive”; under `Cc1ccc(C(=O)NCCNS(=O)(=O)c2ccccc2)cc1`, “inactive”.
As for `CN1CCN(S(=O)(=O)c2ccc(NC(=O)C3CCCO3)cc2)CC1` (stereo not given), the Potency entry is “inactive”.
`O=C(NNC(=O)C1CCN(c2ncccn2)CC1)c1ccccc1`: the Potency result was “inactive”.
With `Cc1ccc(N(C(=O)Cc2cccs2)C2C=CS(=O)(=O)C2)cc1Cl` (stereo not given) the entry was “inactive”; with `CCOC(=O)c1c(/N=C/C2C(=O)CC(C)(C)CC2=O)sc(C)c1C`, 2.24 µM (active).
Under `CCCN(C(=O)CSc1nnnn1C)c1c(N)n(Cc2ccccc2)c(=O)[nH]c1=O` stands “inactive”; under `NC1CCN(O)C1=O` (stereo not given), “inactive”; under `CC(=O)N1CCN(S(=O)(=O)c2cccc(C(=O)NC3CCC(C)CC3)c2)CC1` (stereo not given), “inactive”.
As for `O=C1c2oc3ccc(Br)cc3c(=O)c2C(c2cccc(F)c2)N1CCO` (stereo not given), the Potency result was “inactive”.
As for `COc1ccccc1N1CCN(Cc2ccc(OC)c3ccccc23)CC1`, the Potency result was “inactive”.
On to `COc1ccc(CN(C)C(C)C(=O)NC2CCCc3ccccc32)cc1` (stereo not given), for which the Potency result was “inactive”.
For `O=C(COc1ccc(Br)cc1F)NC1CCN(Cc2ccccc2)CC1`, the Potency entry was “inactive”.
Under `N#C/C=C(/c1ccc(F)cc1)N1CCOCC1` stands “inactive”.

The values are drawn from PubChem BioAssay AID1030 (National Center for Advancing Translational Sciences (NCATS), 2008).
